KCNQ2 block: rat KCNQ2 potassium channel inhibitors, primary screen, cell-based, CHO-K1, FluxOR thallium flux, B-score | Potassium voltage-gated channel subfamily KQT member 2 (Rattus norvegicus), O88943 | 20 min; active compounds read low | B-score at 10 µM | actives 1.1% (n = 310,000) | AID 2156, 2009;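 active = fluorescence ratio B-score at most minus 3 library SDs, with starting brightness B-score within 2 library SDs, cut at about -5.5 in these data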
KCNQ2 enhance: potentiators of rat KCNQ2 potassium channel. Potassium voltage-gated channel subfamily KQT member 2 (Rattus norvegicus), O88943. CHO-K1 KCNQ2, FluxOR thallium flux fluorescence; active compounds read high. B-score at 10 µM. actives 0.54% (n = 310,000). AID 2239, 2010;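 active = fluorescence ratio B-score at least 3 SD of library B-scores, with initial fluorescence B-score within 3 of them, cut at about 5.3 in these data; same plate scores as AID 2156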;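 also: B-score of peak minus minimum over baseline fluorescence ratio after K+ and Tl+ stimulus; positive B-score means potentiation of KCNQ2 with more thallium influx and brighter signal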
Kir21 conf inh: mouse Kir2.1 channel blockers, retest, confirmation, cell-based, FluxOR thallium flux, duplicate | actives 41% (n = 2,300) | Kir2.1-expressing cells, FluxOR thallium flux fluorescence; active compounds read low | Tl flux remaining, % of negative control (active compounds read low), % at 10 µM | shares compounds with KCNQ2 enhance | AID 2032, 2009;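 active = Primary-screen hit whose thallium flux fell at least 3 control SD below untreated wells in both duplicates, with normal baseline fluorescence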;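 also: 0% = blank wells without stimulus and 100% = stimulated no-compound controls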
Target sequence (P35561 whole entry, looked up): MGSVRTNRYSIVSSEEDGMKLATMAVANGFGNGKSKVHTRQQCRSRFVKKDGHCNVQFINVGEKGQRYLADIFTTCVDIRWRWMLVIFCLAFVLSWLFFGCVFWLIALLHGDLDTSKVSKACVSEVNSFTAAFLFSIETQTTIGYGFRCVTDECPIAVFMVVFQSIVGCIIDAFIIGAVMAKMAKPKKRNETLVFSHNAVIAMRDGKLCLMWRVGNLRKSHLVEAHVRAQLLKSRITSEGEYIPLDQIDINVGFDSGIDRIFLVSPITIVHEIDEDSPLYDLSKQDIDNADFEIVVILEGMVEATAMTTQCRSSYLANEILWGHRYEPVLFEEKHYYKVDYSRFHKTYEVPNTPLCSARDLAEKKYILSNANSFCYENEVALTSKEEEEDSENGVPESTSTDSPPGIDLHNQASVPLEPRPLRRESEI
HEK293 ctr: counter-screen for Kir2.1 inhibitors: effect in parental HEK293 cells | shares compounds with KCNQ2 enhance | FluxOR thallium flux fluorescence; 0% = unstimulated blank wells | FluxOR signal as % of negative control (100 = no effect), % at 10 µM | actives 19% (n = 2,300);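 active = dye signal at least 3 control SD above or below untreated wells in both duplicates, raw fluorescence within 3, either direction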;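 also: percent is based on the flux ratio of peak minus minimum fluorescence over baseline F0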
CHO-K1 ctr: nonspecific thallium flux increase in parental CHO-K1, confirmation, counter-screen for KCNQ2 potentiator project, cell-based, FluxOR thallium flux, duplicate | shares compounds with KCNQ2 enhance | parental CHO-K1 cells, FluxOR thallium flux fluorescence; zero = vehicle mean+3SD, 100% = vehicle-minus-blank window | activity increase over 3SD of controls, % at 10 µM | actives 43% (n = 1,200) | AID 2282, 2010;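 active = signal rise of at least 3 SD above the untreated control mean, in both duplicate wells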;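 also: counter screen of KCNQ2 potentiator hits so any rise reflects channel-independent effects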
KCNQ1 pot spec: human KCNQ1 channel potentiation off-target, confirmation, selectivity assay for KCNQ2 potentiator project, cell-based, CHO, FluxOR thallium flux; actives 28% (n = 1,200); AID 2283, 2010; activation over 3SD threshold, % at 10 µM; CHO KCNQ1 stable, FluxOR thallium flux fluorescence; beyond 3SD, as % of vehicle-control signal; shares compounds with KCNQ2 enhance;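 active = fluorescence ratio rise of at least 3 SD of vehicle wells above their mean, in both replicate wells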;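 also: 0% = vehicle mean plus 3 SD and 100% = vehicle minus unstimulated blank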
KCNQ2 pot conf: rat KCNQ2 channel potentiators, confirmation, cell-based, CHO, FluxOR thallium flux, duplicate. actives 68% (n = 1,200). CHO-KCNQ2 cells, FluxOR thallium flux fluorescence. potentiation, less the hit threshold, % at 10 µM. shares compounds with KCNQ2 enhance;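 active = fluorescence ratio rising 3 SD or more over the vehicle control mean in both replicates, plus primary screen hit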;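 also: peak minus minimum thallium fluorescence divided by baseline after K/Tl stimulus; 0% = vehicle mean plus 3 SD and 100% = vehicle minus unstimulated blank difference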
Kir2-1 sel: mouse Kir2.1 channel activation off-target, confirmation, selectivity assay for KCNQ2 potentiator project, cell-based, HEK293, FluxOR thallium flux; shares compounds with KCNQ2 enhance; HEK293 Kir2.1, FluxOR thallium flux fluorescence; activity over 3SD threshold, % at 10 µM; actives 2% (n = 1,200); AID 2345, 2010;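 active = fluorescence ratio rise of at least 3 SD above the vehicle-control mean, seen in both replicates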;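 also: 0% = vehicle mean plus 3 SD and 100% = vehicle minus no-stimulus blank window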
KCNQ2 W236L MoA: potentiators of retigabine-insensitive KCNQ2 W236L, mechanism study for KCNQ2 potentiator project, cell-based, rat KCNQ2 W236L, CHO, automated patch clamp; shares compounds with KCNQ2 enhance; automated patch clamp current; current increase over 3SD of negative controls (%), active compounds read high, % at 25 µM; actives 10% (n = 940);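 active = current increase at least 3 SD of the untreated controls above them in both duplicate recordings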
Starred values were filed as active, the others as inactive; i = inactive; . = no result shown. Rows were chosen to be rich in hits. Some 1.6% of all compounds tested hit in one or more screens of this group.

SMILES | KCNQ2 block | KCNQ2 enhance | Kir21 conf inh | HEK293 ctr | others
CCOC(=O)C1CCN(Cc2cc(Cl)c3ccccc3c2O)CC1 | i | . | . | .
C1=CC(c2cc3ccccc3o2)OC(CCc2ccccc2)C1 (stereo not drawn) | i | . | . | .
C/C=C/c1ccc(OCCOCCNCc2ccccc2)c(OC)c1 | i | 0.43 | 30%* | i
COC(=O)c1cc(S(=O)(=O)NCc2ccc3c(c2)OCO3)cn1C | i | . | . | .
Cc1ccccc1-c1cnn(-c2cccc([N+](=O)[O-])c2)c1N | i | 0.71 | . | .
COc1cccc(-c2nc(-c3ccccc3)c(-c3ccccc3)[nH]2)c1OCC(=O)O | i | . | . | .
CCCCN1C(=O)/C(=C2/Sc3ccccc3N2C)S/C1=N\c1ncn[nH]1 | i | 1.6 | . | .
Cn1c(SC/C=C/c2ccccc2)nnc1-c1cccs1 | i | . | . | .
COc1ccc(NC(=O)NC2CCCCCCC2)cc1 | i | . | . | .
COc1ccc(N2CCN(CC(=O)N3c4ccccc4CC3C)CC2)cc1 (stereo not drawn) | i | 0.64 | . | .
COc1cc(CN2CCCC(N3CCN(c4ccccc4C)CC3)C2)ccc1O (stereo not drawn) | i | 0.81 | . | .
COc1ccc(C2CC(c3ccccc3)=NN2C(=O)COC(=O)c2nc3nccc(C)n3n2)cc1 (stereo not drawn) | i | 2.4 | . | .
CCN(CC1COc2ccccc2O1)C(=S)NC1CC2CCC1C2 (stereo not drawn) | i | 12* | i | 64%* | CHO-K1 ctr=37*;KCNQ1 pot spec=-13;KCNQ2 pot conf=-6;Kir2-1 sel=-35;KCNQ2 W236L MoA=i
COC(=O)c1cn(C(=O)c2ccccc2)c2ccccc12 | i | . | . | .
CCOc1cc(C)c(C(C)C)cc1S(=O)(=O)N1CC(C)OC(C)C1 (stereo not drawn) | i | 0.1 | . | .
CCOc1ccc(C(=O)C(C)OC(=O)Cn2c(C)csc2=O)cc1 (stereo not drawn) | i | 0.72 | . | .
Cc1ccc(NC(=S)N(CCN2CCCCC2)Cc2ccco2)cc1Cl | i | . | . | .
O=C(CSc1ccccc1)N/N=C/c1ccccc1O | i | 6* | i | i | CHO-K1 ctr=-11;KCNQ1 pot spec=-14;KCNQ2 pot conf=25*;Kir2-1 sel=-30;KCNQ2 W236L MoA=i
COc1ccc2c(c1OC)C(=O)N1C2SC(C)(C)[C@H]1C(=O)NC(C)C (stereo partly drawn) | i | . | . | .
CC(NC(=O)/C=C/c1ccccc1)c1ccccc1 (stereo not drawn) | i | 17* | i | i | CHO-K1 ctr=2.8*;KCNQ1 pot spec=20*;KCNQ2 pot conf=30*;Kir2-1 sel=-10;KCNQ2 W236L MoA=i
COc1ccc(OCC(=O)N2CCC(n3nccc3NC(=O)C3CC3)CC2)cc1 | i | . | . | .
COc1ccc(CCNC(=O)CC(=O)N/N=C/c2ccc(Br)cc2)cc1OC | i | 0.11 | . | .
O=C(O)CN1C(=O)C2C3CC(C2C1=O)C1C(c2ccc(F)cc2)c2sc(=O)[nH]c2SC31 (stereo not drawn) | i | . | . | .
COc1cc(C(=O)NCCC(=O)NCc2c(F)cc(F)cc2F)cc(OC)c1OC | i | . | . | .
Cc1ccc(N2C(=O)CCC(C(=O)O)C2c2cccs2)cc1 (stereo not drawn) | i | 0.43 | . | .
SMILES | KCNQ2 block | KCNQ2 enhance | Kir21 conf inh | HEK293 ctr | others
CC(=O)Nc1ccc(S(=O)(=O)N2CCC(C(=O)NCCC(=O)NCc3ccccc3)CC2)cc1 | i | . | . | .
CCCC(C(=O)NC(C)(C)CC)N(Cc1ccco1)C(=O)CNS(=O)(=O)c1ccccc1 (stereo not drawn) | i | . | . | .
Cc1ccc(C(=O)Nc2nc3ccccc3c(=O)s2)cc1 | i | 6.1* | i | 254%* | CHO-K1 ctr=-14;KCNQ1 pot spec=-15;KCNQ2 pot conf=-2;Kir2-1 sel=-17
CCOC(=O)C(=O)Nc1ncc(Cl)s1 | i | . | . | .
CCc1ccc(O)c(CNCCNCc2cc(CC)ccc2O)c1 | i | 2.8 | 50%* | i
Fc1ccc(Nc2nnc(C(F)(F)F)s2)cc1Cl | i | 7.2* | i | i | CHO-K1 ctr=-4;KCNQ1 pot spec=76*;KCNQ2 pot conf=16*;Kir2-1 sel=-30;KCNQ2 W236L MoA=i
O=C(NCc1cccnc1)c1ccc(NS(=O)(=O)c2ccc(F)cc2)cc1 | i | 0.04 | . | .
CCn1cc(C(=O)N[C@@H](CCSC)C(=O)NCCCn2ccnc2)c(=O)c2cc3c(cc21)OCO3 | i | . | . | .
COc1ccc(CN(C)CC2CCCN(CCc3ccc(F)cc3)C2)cc1OC (stereo not drawn) | i | . | 62%* | i
CC1(C)CC(=O)C(C(c2ccc(F)cc2)C2C(=O)CC(C)(C)CC2=O)C(=O)C1 | i | . | . | .
CCCCN1C(=O)C(=Nc2cccc3cnccc23)c2ccccc21 | i | . | 36%* | i
CCN(CC(=O)NCc1ccc(F)cc1)CC(=O)NC1CCCC1 | i | . | . | .
N=c1n(CCN2CCCCC2)c2ccccc2n1CC(O)c1cccc(Br)c1 (stereo not drawn) | i | . | 40%* | i
CN=C(Nc1cccc(Cl)c1)SC1CC(=O)N(c2ccc(OC)cc2)C1=O (stereo not drawn) | i | 0.87 | . | .
CCC(NC(=S)NC1CCCCC1)c1ccc(C(C)C)cc1 (stereo not drawn) | i | 14* | i | i | CHO-K1 ctr=18*;KCNQ1 pot spec=-25;KCNQ2 pot conf=54*;Kir2-1 sel=-32;KCNQ2 W236L MoA=i
NNc1nc2ccccc2c(=O)n1Cc1ccccc1 | i | . | . | .
COc1ccccc1CC(=O)N1CCCc2cc(C)ccc21 | i | . | i | i
CC(C)C(C(=O)NCC1CCCO1)N(C(=O)CNS(=O)(=O)c1ccccc1)c1ccc(F)cc1 (stereo not drawn) | i | . | . | .
CN(C)C(CNC(=O)c1coc2ccccc2c1=O)c1ccccc1 (stereo not drawn) | i | 0.73 | . | .
O=C(c1ccco1)N(CCC(c1ccccc1)c1ccco1)Cc1ccco1 (stereo not drawn) | -6.8* | -6.8 | 72%* | i
CCc1nc(N2CCCCC2)c2oc3ccccc3c2n1 | i | . | . | .

Bioassay records as filed in PubChem.
